Screening data from PubChem BioAssay.
Only some compounds are listed: those with a hit (about 2.4% of all), similar ones and a draw of the others.
TRHR ag = qHTS for Small Molecule Agonists and Allosteric Enhancers of Human TRH Receptor: Primary Screen for Agonists | Thyrotropin-releasing hormone receptor (Homo sapiens), P34981 | TRHR cells, calcium flux fluo-8, FDSS agonist mode | activation, % at 2 µM | hit rate 0.18% among 360,000; in the data active = activation above about 30%; also: 0% is about no effect
Target sequence (P34981 whole entry, looked up): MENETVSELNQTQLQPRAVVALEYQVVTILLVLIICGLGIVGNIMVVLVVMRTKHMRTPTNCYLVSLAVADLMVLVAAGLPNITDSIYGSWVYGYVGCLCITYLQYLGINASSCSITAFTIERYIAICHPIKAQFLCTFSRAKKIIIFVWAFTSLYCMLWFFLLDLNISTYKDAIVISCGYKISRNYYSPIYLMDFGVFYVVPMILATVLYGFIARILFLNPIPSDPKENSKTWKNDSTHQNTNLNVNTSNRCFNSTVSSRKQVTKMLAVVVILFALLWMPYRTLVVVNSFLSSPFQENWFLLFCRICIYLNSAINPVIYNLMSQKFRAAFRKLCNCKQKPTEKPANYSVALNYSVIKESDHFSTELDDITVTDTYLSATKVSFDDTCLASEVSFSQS
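TRHR-expressing cells loaded with fluo-8 calcium dye; 23 nL library compound pin-transferred, kinetic FDSS fluorescence (Ex 480/Em 530) recorded about 180 s for agonist-induced calcium release, before a 10 nM TRH EC20 addition for potentiator mode.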
TRHR enhancer = qHTS for Small Molecule Agonists and Allosteric Enhancers of Human TRH Receptor: Primary Screen for Enhancers; enhancement, % at 2 µM; AID 493056, 2011; TRHR cells, fluo-8 calcium fluorescence, EC20 TRH enhancement; hit rate 0.66% among 360,000; Thyrotropin-releasing hormone receptor (Homo sapiens), P34981; in the data active = enhancement above about 30%; also: 0% is about no effect
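Enhancer read-out: after compound pinning and an initial kinetic agonist-mode read, an EC20 of TRH (10 nM final) was injected and fluo-8 calcium signal (Ex 480/Em 530) followed at 1 s/cycle for 100 cycles in TRHR-expressing cells.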
PTHR1 agonist = qHTS for PTHR1 Agonists: Primary Screen. AID 743266, 2014. hit rate 0.075% among 410,000. Potency, µM (titrated, usually from 115 µM), for the others: at the top dose activation, most hits filed as activators. Parathyroid hormone/parathyroid hormone-related peptide receptor (Homo sapiens), Q03431. HEK293 GP2 PTHR1 cells, GloSensor cAMP luminescence, 1 h; also: potency is read from the fitted curve at half-maximal effect; nearly all actives have a fitted effect of over 55% in size
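HEK-293-derived GP2 cells expressing PTHR1 and a GloSensor cAMP reporter, 3,000/well, plated overnight, given luciferin plus IBMX (each 0.5 mM as added) for 1 h at 37 °C, then compound for 1 h at 37 °C. Luminescence was read after 15 min at room temperature.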
GLP-1R inv ag = qHTS of GLP-1 Receptor Inverse Agonists (Inhibition Mode) | AID 624417, 2012 | hit rate 1.6% among 410,000 | Potency, µM (top dose mostly 38.3 µM), for inactives: at the highest dose activity change, negative = inhibition, usual class: inhibitors | HEK293 GLP-1R CRE-luciferase, luminescence, 24 h; GLP-1R form is constitutively active | Glucagon-like peptide 1 receptor (Homo sapiens), P43220; also: potency is read from the fitted curve at half-maximal effect; % is scaled to controls: 0 for no effect and ±100 for the full control effect; nearly all actives have a fitted effect of over 55% in size
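Seeding at 200 cells/uL, 12 h culture, 24 hr compound treatment, then luciferase reagent and a luminescence read; cells are HEK293 stably expressing a constitutively active GLP-1R plus cAMP-responsive luciferase.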
HEK293 tox = qHTS of GLP-1 Receptor Inverse Agonists: Cytotox Screen | HEK293 cAMP-luciferase reporter cells, luminescence, 24 h | Potency, µM (top dose mostly 38.3 µM), inactives show top-dose activity change, negative = inhibition, most hits filed as inhibitors | hit rate 0.13% among 410,000 | AID 624418, 2012;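 also: loss of luciferase light is scored as toxicity; potency is read from the fitted curve at half-maximal effect; % is scaled to controls: 0 for no effect and ±100 for the full control effect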
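Compound-treated cells are incubated 24 hr at 37 deg C under 5% CO2 after a 12 hour attachment period, then luciferase detection reagent is added and luminescence is measured following 12 min at room temperature; lowered signal indicates toxicity.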
GLP1R ag = qHTS of GLP-1 Receptor Agonists. Glucagon-like peptide 1 receptor (Homo sapiens), P43220. HEK293 GLP-1R CRE-luciferase, luminescence, 4-6 h; cells express a hypersensitive GLP-1R form. Potency, µM (top dose mostly 45.6 µM), without a hit: at the highest dose activation, hits mostly activators. hit rate 0.007% among 380,000; also: potency is read from the fitted curve at half-maximal effect; % of control where 0% means no effect
* hit, by the source's call; i = inactive; ? = inconclusive; . = no result given; [ ] = dose if it differs, or a comment. Unless noted, calls follow the shape of the dose curve; as a rule, active = well fitted curve in the direction sought with a large enough effect; inconclusive = small, poorly fitted or top-dose-only effect, or another doubt; inactive = no such curve, though single readings can be large; an effect the other way counts as inactive or inconclusive.

SMILES	TRHR ag	TRHR enhancer	PTHR1 agonist	GLP-1R inv ag	HEK293 tox	GLP1R ag
COc1cc(/C=N/Nc2nc(Nc3ccccc3)nc(N3CCOCC3)n2)ccc1OC(=O)c1ccco1	1	4	-13%	4.5µM*	-26%	5%
COc1ccc(NC(=O)N2CCc3c(sc4c3CCCC4)C2c2ccc(F)cc2)cc1 (configuration not stated)	1	2	-21%	2.8µM*	6%	.
CCC(C)c1ccc(O)c(NC(=S)NC(=O)c2cccs2)c1 (configuration not stated)	.	.	-3%	8.9µM*	-14%	9%
O=C(N/N=C/C(Br)=C\c1ccccc1)c1ccc2nc[nH]c2c1	0	-5	i	139%	?	-4%
Cc1ccc(CN2CCc3c(OCc4ccc(F)cc4)cccc3C2=O)cc1	4	-3	-36%	4.5µM*	12%	13%
Cc1cccc(-c2cccc(NC(=O)C3CCCN(C(=O)c4cccnc4)C3)c2)c1 (configuration not stated)	-1	0	i	?	-15%	9%
O=C(CCN1C(=O)NC2(CCCC2)C1=O)Nc1ccc(Sc2ccc(Br)cc2)cc1	.	.	-44%	11µM*	-2%	4%
Cc1cccc(C)c1OCC(=O)N/N=C/c1cccnc1	1	-2	-12%	-29%	13µM*	10%
CCOC(=O)C1=C(N)Oc2cc(O)ccc2C1c1ccc([N+](=O)[O-])cc1 (configuration not stated)	2	6	-7%	10µM*	-7%	7%
COc1ccc(C(C(=O)Nc2ccc(C(C)C)cc2)N(C)C(=O)Cc2cccs2)cc1 (configuration not stated)	0	4	-31%	3.2µM*	-11%	.
Cc1cc(C)n2nc(SCC(=O)Nc3ccc(S(=O)(=O)N(C)C)cc3)nc2n1	0	1	-13%	2%	-11%	0%
O=C1CC(N2CCN(c3ccc(Cl)cc3)CC2)C(=O)N1c1ccc(F)cc1 (configuration not stated)	0	-13	-19%	-8%	5%	-3%
O=C(Oc1ccccc1C(=O)N1CCOCC1)c1cccc(Br)c1	-1	-3	i	2%	12%	-29%
COc1ccc(OC)c(CCNC(=O)C2=C(C)C(=O)OC23CCC(C)CC3)c1 (configuration not stated)	0	-7	-48%	-8%	-1%	.
Oc1sc(C=Nc2ccc(F)cc2)c2ccccc12	-1	-2	-7%[57.5 µM]	0%	2%	3%
CCOCN(C(=O)Cn1c(C)nc2ccccc21)c1c(C)cccc1CC	0	-12	-7%	-13%	11%	.
CCCCN(C)C(=O)c1cn(C)c2ccc(S(=O)(=O)N3CCC(C)CC3)cc2c1=O	0	-5	-30%	-25%	-4%	0%
O=c1oc2ccc3ccccc3c2cc1-c1nnc(Nc2ccccc2F)s1	3	5	i	4%	1%	.
O=C(CCCOc1ccc(Cl)cc1Cl)N/N=C/c1ccccc1O	-2	6	i	4.5µM*	?	-4%
CCCCCCCNC(=O)CN1N=C(c2ccc(C)cc2)CCC1=O	0	0	-2%	?	-15%	12%
O=C(COC(=O)c1ccccn1)NCc1cccc(Cl)c1	0	0	i	-12%	-9%	5%
